A selection: hits, their analogues and other compounds. The true share with any hit is near 19%.
IL-1B inflam inh: qHTS for Inhibitors of Inflammasome Signaling: IL-1-beta AlphaLISA Primary Screen. 360,000 tested, 4.7% active. activity change, % at 57.5 µM. AID 743279, 2014. THP-1 LPS/ATP IL-1B secretion, AlphaLISA, 16 h; hits give low values; in the data active = activity change below about -50%; inconclusive = mostly about -30% to -49%
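Secreted IL-1B measured by AlphaLISA bead assay after 16 h compound exposure of THP-1 cells; compounds (final up to 57.5 uM) added 1 h before LPS (250 ng/mL) and ATP (1.25 mM) stimulation; lower signal means less secretion.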
DT40 TDP1 no CPT: qHTS for Inhibitors of human tyrosyl-DNA phosphodiesterase 1 (TDP1): qHTS in cells in absence of CPT. DT40 Tdp1-/- hTDP1 cells, no CPT, ATP luminescence, 48 h. Potency, µM (doses to about 46.2 µM), inactives show top-dose activity change, negative = growth inhibition, hits mostly inhibitors. 420,000 tested, 15% active; note: potency is the fitted concentration of half-maximal effect; nearly all actives have a fitted effect of over 55% in size
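Growth kinetics read by CellTiter-Glo luminescence after ≥48 hr at 37 °C. Cells: DT40 Tdp1-/- stably carrying human TDP1, 400 per well, compound exposure in the absence of CPT (DMSO vehicle).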
HT1080 IDH1KD tx: qHTS for induction of synthetic lethality in tumor cells producing 2HG: qHTS for the HT-1080-IDH1KD cell line. HT-1080 IDH1 knockdown viability, ATP luminescence, 48 h. Potency, µM (top dose mostly 46.1 µM), for the others: at the top dose activity, negative = toxicity, most hits filed as cytotoxic. 360,000 tested, 2% active;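 note: potency is the fitted concentration of half-maximal effect; 0% = DMSO wells and -100% = cell-free medium wells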
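Cytotoxicity counter-line: IDH1KD HT-1080, 48 h, CellTiter-Glo. Curves classed by r2, magnitude and activity.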
TDP1 cell CPT: qHTS for Inhibitors of human tyrosyl-DNA phosphodiesterase 1 (TDP1): qHTS in cells in presence of CPT. 420,000 tested, 12% active. Potency, µM (titrated, usually from 46.2 µM), for inactives: at the highest dose activity change, negative = growth inhibition, usual class: inhibitors. chicken DT40 Tdp1-/-;hTDP1 cells + 20 nM CPT, ATP luminescence, 48 h; note: potency is the fitted concentration of half-maximal effect; nearly all actives have a fitted effect of over 55% in size
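Cell growth measured by CellTiter-Glo luminescence after a minimum 48 h, 37 C compound exposure with 20 nM CPT in Tdp1-knockout DT40 cells stably expressing hTDP1, seeded 400/well; qHTS titration format.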
HT1080-NT tox: qHTS for induction of synthetic lethality in tumor cells producing 2HG: qHTS for the HT-1080-NT fibrosarcoma cell line. HT-1080-NT fibrosarcoma viability, CellTiter-Glo ATP luminescence, 48 h. Potency, µM (series often up to 46.1 µM), for inactives: at the top dose activity, negative = less viability, most hits filed as cytotoxic. 360,000 tested, 1.6% active. AID 686970, 2013;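 note: NT is the 2HG producing partner of a matched IDH1 knockdown line; potency is the fitted concentration of half-maximal effect; 0% = DMSO-treated cells and -100% = media-only wells without cells; nearly all actives have a fitted effect of over 55% in size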
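HT-1080-NT; 750 cells/well; 5% FBS RPMI; 48 h compound, 37 degrees C; CellTiter-Glo luminescence; curve fitting and curve-class assignment.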
Numbers without * were called inactive; ? = inconclusive; · = no result shown; [ ] = dose if it differs, or a comment. Unless noted, calls come from the whole dose curve; as a rule, active = well fitted curve in the direction sought with a large enough effect; inconclusive = small, poorly fitted or top-dose-only effect, or another doubt; inactive = no such curve, though single readings can be large; an effect the other way counts as inactive or inconclusive. Unless noted, % is set by controls: 0 for no effect and ±100 for the full control effect.

SMILES	IL-1B inflam inh	DT40 TDP1 no CPT	HT1080 IDH1KD tx	TDP1 cell CPT	HT1080-NT tox
Cc1cc2nc(C3CCN(C(=S)NCCCOC(C)C)CC3)[nH]c2cc1C	6.7	-20.8%	-5.3%	-7.0%	-3.8%
COCCN(Cc1nc(-c2ccc(-c3ccccc3)cc2)oc1C)C(C)C	13.3	20.6µM*	-7.1%	14.6µM*	-13.2%
C[C@@H]1CN([C@@H](C)CO)C(=O)c2cc(NC(=O)c3ccccc3)ccc2O[C@@H](C)CCCCO[C@@H]1CN(C)S(=O)(=O)c1ccc(F)cc1	-17.9	20.6µM*	-10.0%	?	-5.7%
CCC(C)c1ccccc1NC(=O)c1cc(C)no1 (centres undefined)	-5.7	-17.1%	20.3%	?	0.0%
Cc1ccc(NC(=O)COc2ccccc2)c(NC(=O)c2ccco2)c1	7.3	4.2%	5.5%	-12.3%	12.4%
Cc1c(C(=O)NCCCN2CCCC2=O)cnn1-c1ncc2c(n1)-c1ccccc1CC2	·	-18.0%	·	5.1%[9.04 µM]	·
CCOC(=O)C1(CC2CCCCO2)CCN(Cc2cc3ccccc3[nH]2)CC1 (centres undefined)	-91.5*	16.4µM*	?	?	?
COc1cccc(/C=N/NC(=O)CSc2ccccc2C)c1O	46.4	1.3µM*	25.9µM*	1.16µM*	?
Cc1ccc(S(=O)(=O)N2C(=O)CCC2C(=O)O/N=C(\N)c2ccccc2)cc1 (centres undefined)	0.1	3.4%	-12.7%	-25.4%	-3.9%
COc1ccc(C(=O)C/C(=C\C(=O)c2ccc(C)cc2)c2ccccc2)cc1	-24.2	23.1µM*	-29.4%	18.4µM*	?
COc1ccc(/C(C)=N/NC(=O)CNC(=O)CCc2ccccc2)c(OC)c1	27.8	18.4µM*	?	?	?
CC(=O)Nc1sc(C)c(C)c1C(=O)Nc1ccc(C)cc1	38.0	-19.5%	15.1%	-0.9%	6.7%
O=S(=O)(Nc1nc2ccccc2nc1NCC1CCCO1)c1cc(Cl)ccc1Cl (centres undefined)	22.8	-19.6%	-25.0%	-22.9%	-13.1%
COc1ccc2c(c1)c(=O)oc1cc(OCC(=O)N3CCc4ccccc4C3)ccc12	-1.9	?	-3.8%	?	-4.8%
Cc1ccc(-n2nc3ccc(NC(=O)c4ccc5c(c4)OCO5)cc3n2)cc1	11.4	?	?	?	-1.4%[9.24 µM]
CC1=CC(C)(C)Nc2ccc(OC(=O)CCN3C(=O)c4ccccc4C3=O)cc21	-98.9*	3.66µM*	?	3.26µM*	?
CC(O)(c1ccc(F)c(F)c1)c1nc(-c2cccc(C(=O)O)c2)cs1 (centres undefined)	15.5	2.3%	0.0%	-27.5%	1.8%
COCCOC(=O)c1c(C)n(C)c2ccc(OC(=O)c3ccccc3OC)cc12	-11.3	16.4µM*	2.4%	-23.8%	-1.9%
Brc1ccc(-c2nc3ncccn3c2Nc2ccc3c(c2)OCCO3)o1	-6.5	-17.5%	-0.3%	-25.5%	4.3%
CC(=O)Nc1ccc(/C=C/c2ccnc3ccccc23)cc1	·	11.2µM*	·	15.8µM*	·
COc1cccc(-c2cc(C(F)(F)F)n3nc(-c4ccc(C)cc4)cc3n2)c1	·	-15.2%	·	-22.0%	·
CCN(CCCCN1C(=O)c2ccccc2C1=O)c1ccc2c(c1)C(=O)N(C)C2=O	-1.8	18.4µM*	9.0%	?	7.7%
O=C(NCCCN1CCOCC1)c1cc(-c2ccc3c(c2)OCO3)nc2ccccc12	?	?	-2.2%	-29.0%	-5.6%
CCCCCCCCCC[n+]1cccc2c3ccccc3ccc21	0.0	0.146µM*	2.31µM*	0.326µM*	4.11µM*
